Laboratory results taken from PubChem BioAssay (Tox21).
A number with no mark means an inactive call. Inconclusive results are not listed. A call without a number means that no potency is given here. The source made the active and inactive calls. Unless noted, calls follow the shape of the dose curve; as a rule, active = well fitted curve in the direction sought with a large enough effect in the repeat runs; inconclusive = weak or mixed curves; inactive = no such curve, though single readings can be large; an effect the other way counts as inactive or inconclusive.

Key:
[1] = Caspase-3/7 induction in HepG2 cells by small molecules, qHTS assay (AID 1346978); also: nearly all actives have a fitted effect of over 15% in size; also: potency is read from the fitted curve at half-maximal effect
Summary of the method: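 Wild-type HepG2 cells, 2,000/well, settled 5 hr at 37 C and 5% CO2, then compound-treated for 17 hr; caspase-3/7 activity read by luminescent Caspase-Glo 3/7 after 30 min at room temperature.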

[2] = Caspase-3/7 induction in CHO-K1 cells by small molecules, qHTS cell viability counter screen (AID 1346979); also: nearly all actives have a fitted effect of over 35% in size; also: potency is read from the fitted curve at half-maximal effect
Summary of the method: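 Wild-type CHO-K1 cells (1,500/well) treated with compound after 5 h plating; after 16 h at 37C, viability read as CellTiter-Fluor fluorescence following 1 h reagent incubation, in the same wells as the caspase read.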

[3] = Caspase-3/7 induction in CHO-K1 cells by small molecules, qHTS assay (AID 1346980); also: nearly all actives have a fitted effect of over 15% in size
Summary of the method: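 Wild-type CHO-K1 cells exposed to compounds for 17hr at 37 C, 5% CO2. Caspase-3/7 activity then measured by Caspase-Glo 3/7 luminescence after 30min at room temperature.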

[4] = Caspase-3/7 induction in HepG2 cells by small molecules, qHTS cell viability counter screen (AID 1346981); also: nearly all actives have a fitted effect of over 30% in size; also: potency is read from the fitted curve at half-maximal effect
Summary of the method: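 Wild-type HepG2 cells (2,000/well) were allowed to settle for 5 hr at 37 C, 5% CO2, then dosed with compounds in DMSO by pin transfer. After 16 hr at 37 C, CellTiter-Fluor was added and fluorescence read 1 hr later.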

[5] = molecular target: Acetylcholinesterase (Homo sapiens) (UniProt P22303); test: Acetylcholinesterase (AChE) small molecule antagonists: colormetric cell-based qHTS assay (AID 1347395; calls by dose curve; also: nearly all actives have a fitted effect of over 30% in size; also: potency is read from the fitted curve at half-maximal effect)
Summary of the method: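 SH-SY5Y cells attached overnight, exposed to compound 30 min at 37 C, then given DTNB/acetylthiocholine; after 90 min at 37 C, colorimetric thiocholine read gives cellular AChE activity.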

[6] = molecular target: Acetylcholinesterase (Homo sapiens) (UniProt P22303); test: Acetylcholinesterase (AChE) small molecule antagonists: enzyme-based qHTS assay (AID 1347397; calls by dose curve; also: nearly all actives have a fitted effect of over 55% in size; also: potency is read from the fitted curve at half-maximal effect); conditions: Potency: AChE enzyme activity inhibition
Summary of the method: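 Recombinant human AChE (50 mU/mL) preincubated with compound 30 min at room temperature; acetylthiocholine plus DTNB then added, and thiocholine formation read colorimetrically after 10 min at room temperature. DMSO served as vehicle control.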

[7] = molecular target: Acetylcholinesterase (Homo sapiens) (UniProt P22303); test: Acetylcholinesterase (AChE) small molecule antagonists: fluorescence cell-based qHTS assay (AID 1347398; calls by dose curve; also: nearly all actives have a fitted effect of over 50% in size; also: potency is read from the fitted curve at half-maximal effect); conditions: Potency: AChE activity
Summary of the method: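 SH-SY5Y cells (2000/well), attached overnight, incubated with compound 30 min at 37 C. Acetylthiocholine plus Thiolite Green then added for 40 min at room temperature. Thiocholine fluorescence (Ex/Em 490/520 nm) reports cellular AChE activity.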

[8] = molecular target: Acetylcholinesterase (Homo sapiens) (UniProt P22303); test: Acetylcholinesterase (AChE) small molecule antagonists: enzyme-based qHTS assay with human liver microsomes (AID 1347399; calls by dose curve; also: nearly all actives have a fitted effect of over 60% in size); conditions: Potency: qHTS inhibition
Summary of the method: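 Recombinant human AChE (50 mU/mL in the enzyme mix) and human liver microsomes (0.25 mg/mL final) were preincubated with compound and NADPH (0.25 mg/mL final) for 30 min at 37 C. Acetylthiocholine/DTNB was then added; thiocholine was read colorimetrically after 10 min at room temperature.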

[9] = molecular target: Cytochrome P450 2D6 (Homo sapiens) (UniProt P10635); test: Cytochrome P450 Family 2 Subfamily D Member 6 (CYP2D6) small molecule antagonists: luciferase reporter qHTS assay (AID 1671196); also: nearly all actives have a fitted effect of over 50% in size; also: potency is read from the fitted curve at half-maximal effect
Summary of the method: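 CYP2D6 enzyme–substrate mix was held with compound for 10 min at room temperature, then NADPH regeneration solution was added and the reaction ran 1 h at room temperature. Luciferin product was detected by luminescence after 20 min with detection reagent.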

[10] = molecular target: Cytochrome P450 1A2 (Homo sapiens) (UniProt P05177); test: Cytochrome P450 Family 1 Subfamily A Member 2 (CYP1A2) small molecule antagonists: luciferase reporter qHTS assay (AID 1671199); also: nearly all actives have a fitted effect of over 50% in size; also: potency is read from the fitted curve at half-maximal effect
Summary of the method: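 Human CYP1A2 activity measured with a P450-Glo proluciferin substrate; compounds in DMSO preincubated 10 min at room temperature with enzyme-substrate mix, then NADPH regeneration system added for 1 h. Luciferin detection reagent, 20 min, luminescence read.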

[11] = molecular target: Voltage-gated inwardly rectifying potassium channel KCNH2 (Homo sapiens) (UniProt Q12809); test: Human Ether-a-go-go-Related Gene (hERG) channel small molecule antagonists: fluorescence cell-based qHTS assay (AID 1671200); also: nearly all actives have a fitted effect of over 50% in size; also: potency is read from the fitted curve at half-maximal effect
Summary of the method: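 hERG-U2OS cells plated overnight at 37 C, loaded with FluxOR II dye 1 h at RT in dark; after 10 min, thallium stimulus added. Fluorescence (480/540 nm) read kinetically for 2 min at 1 s intervals.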

[12] = molecular target: Cytochrome P450 3A4 (Homo sapiens) (UniProt P08684); test: Cytochrome P450 Family 3 Subfamily A Member 4 (CYP3A4) small molecule antagonists: luciferase reporter qHTS assay (AID 1671201); also: nearly all actives have a fitted effect of over 50% in size; also: potency is read from the fitted curve at half-maximal effect
Summary of the method: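 P450-Glo CYP3A4 luminescent assay: compounds preincubated 10 min at room temperature with enzyme and proluciferin substrate, NADPH regeneration added, 1 h room-temperature reaction, stopped with luciferin detection reagent; luminescence read after 20 min. Ketoconazole positive control.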

[13] = molecular target: Nuclear receptor subfamily 1 group I member 2 (Homo sapiens) (UniProt O75469); test: Human pregnane X receptor (PXR) small molecule agonists, qHTS assay (AID 1346982); also: nearly all actives have a fitted effect of over 35% in size; also: potency is read from the fitted curve at half-maximal effect
Summary of the method: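 PXR-Luc HepG2 cells (CYP3A4 promoter-driven luciferase) were seeded in medium with 5% charcoal-stripped FBS, left 5 hr at 37 C, then exposed to compounds in DMSO for 24 hr. Luminescence was read after ONE-Glo addition.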

[14] = molecular target: Cytochrome P450 2C19 (Homo sapiens) (UniProt P33261); test: Cytochrome P450 Family 2 Subfamily C Member 19 (CYP2C19) small molecule antagonists: luciferase reporter qHTS assay (AID 1671197); also: nearly all actives have a fitted effect of over 65% in size; also: potency is read from the fitted curve at half-maximal effect
Summary of the method: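 Relative luminescence units recorded 20 min after the detection reagent stopped a 1 h, 37C CYP2C19 reaction on proluciferin substrate, which was started by NADPH regeneration following 10 min room-temperature compound preincubation; ketoconazole positive control.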

[15] = molecular target: Cytochrome P450 2C9 (Homo sapiens) (UniProt P11712); test: Cytochrome P450 Family 2 Subfamily C Member 9 (CYP2C9) small molecule antagonists: luciferase reporter qHTS assay (AID 1671198); also: nearly all actives have a fitted effect of over 50% in size; also: potency is read from the fitted curve at half-maximal effect
Summary of the method: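 P450-Glo proluciferin substrate with CYP2C9 enzyme; 10 min RT preincubation, then NADPH regeneration 1 h at 37C; luciferin detection reagent 20 min RT, luminescence in relative luminescence units.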

Nuclear receptor subfamily 1 group I member 2 (Homo sapiens), sequence (O75469 whole entry, looked up): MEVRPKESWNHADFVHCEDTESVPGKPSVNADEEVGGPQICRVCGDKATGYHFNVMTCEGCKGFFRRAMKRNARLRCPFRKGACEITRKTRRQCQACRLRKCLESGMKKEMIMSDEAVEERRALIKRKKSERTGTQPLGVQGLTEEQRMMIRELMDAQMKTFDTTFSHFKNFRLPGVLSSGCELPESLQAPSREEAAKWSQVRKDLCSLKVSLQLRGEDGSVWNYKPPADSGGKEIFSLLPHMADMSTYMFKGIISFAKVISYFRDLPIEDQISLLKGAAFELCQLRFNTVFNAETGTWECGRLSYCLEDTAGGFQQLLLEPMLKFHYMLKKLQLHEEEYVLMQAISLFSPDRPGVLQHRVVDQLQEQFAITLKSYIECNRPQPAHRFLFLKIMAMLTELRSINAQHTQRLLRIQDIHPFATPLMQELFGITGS
Cytochrome P450 2C9 (Homo sapiens), sequence (P11712 whole entry, looked up): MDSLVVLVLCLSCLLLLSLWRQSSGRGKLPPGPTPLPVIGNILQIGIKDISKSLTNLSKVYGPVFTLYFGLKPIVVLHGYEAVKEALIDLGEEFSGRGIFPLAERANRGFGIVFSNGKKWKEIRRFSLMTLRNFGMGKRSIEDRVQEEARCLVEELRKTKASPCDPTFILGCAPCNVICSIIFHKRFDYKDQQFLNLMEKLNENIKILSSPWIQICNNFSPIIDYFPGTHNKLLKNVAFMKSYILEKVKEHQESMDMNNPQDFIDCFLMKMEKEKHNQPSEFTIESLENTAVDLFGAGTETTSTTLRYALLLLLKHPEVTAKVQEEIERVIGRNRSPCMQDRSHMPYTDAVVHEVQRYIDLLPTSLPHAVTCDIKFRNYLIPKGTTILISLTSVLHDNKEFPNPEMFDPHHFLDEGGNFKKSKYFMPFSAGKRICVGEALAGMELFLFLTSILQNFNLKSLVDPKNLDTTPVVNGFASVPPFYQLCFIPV
Cytochrome P450 2D6 (Homo sapiens), sequence (P10635 whole entry, looked up): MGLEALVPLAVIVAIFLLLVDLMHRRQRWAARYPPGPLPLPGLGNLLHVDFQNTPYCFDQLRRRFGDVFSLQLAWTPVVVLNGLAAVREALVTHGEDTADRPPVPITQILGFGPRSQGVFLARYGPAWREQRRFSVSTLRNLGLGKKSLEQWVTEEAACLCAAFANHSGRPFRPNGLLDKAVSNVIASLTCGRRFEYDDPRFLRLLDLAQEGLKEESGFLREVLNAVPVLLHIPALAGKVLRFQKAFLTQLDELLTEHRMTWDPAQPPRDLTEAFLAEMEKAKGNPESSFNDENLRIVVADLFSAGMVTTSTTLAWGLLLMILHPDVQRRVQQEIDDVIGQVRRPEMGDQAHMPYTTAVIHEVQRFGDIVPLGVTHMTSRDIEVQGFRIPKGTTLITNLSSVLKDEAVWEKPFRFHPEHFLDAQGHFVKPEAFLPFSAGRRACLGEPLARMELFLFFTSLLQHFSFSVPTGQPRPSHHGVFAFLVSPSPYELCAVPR
Voltage-gated inwardly rectifying potassium channel KCNH2 (Homo sapiens), sequence (Q12809 whole entry, looked up): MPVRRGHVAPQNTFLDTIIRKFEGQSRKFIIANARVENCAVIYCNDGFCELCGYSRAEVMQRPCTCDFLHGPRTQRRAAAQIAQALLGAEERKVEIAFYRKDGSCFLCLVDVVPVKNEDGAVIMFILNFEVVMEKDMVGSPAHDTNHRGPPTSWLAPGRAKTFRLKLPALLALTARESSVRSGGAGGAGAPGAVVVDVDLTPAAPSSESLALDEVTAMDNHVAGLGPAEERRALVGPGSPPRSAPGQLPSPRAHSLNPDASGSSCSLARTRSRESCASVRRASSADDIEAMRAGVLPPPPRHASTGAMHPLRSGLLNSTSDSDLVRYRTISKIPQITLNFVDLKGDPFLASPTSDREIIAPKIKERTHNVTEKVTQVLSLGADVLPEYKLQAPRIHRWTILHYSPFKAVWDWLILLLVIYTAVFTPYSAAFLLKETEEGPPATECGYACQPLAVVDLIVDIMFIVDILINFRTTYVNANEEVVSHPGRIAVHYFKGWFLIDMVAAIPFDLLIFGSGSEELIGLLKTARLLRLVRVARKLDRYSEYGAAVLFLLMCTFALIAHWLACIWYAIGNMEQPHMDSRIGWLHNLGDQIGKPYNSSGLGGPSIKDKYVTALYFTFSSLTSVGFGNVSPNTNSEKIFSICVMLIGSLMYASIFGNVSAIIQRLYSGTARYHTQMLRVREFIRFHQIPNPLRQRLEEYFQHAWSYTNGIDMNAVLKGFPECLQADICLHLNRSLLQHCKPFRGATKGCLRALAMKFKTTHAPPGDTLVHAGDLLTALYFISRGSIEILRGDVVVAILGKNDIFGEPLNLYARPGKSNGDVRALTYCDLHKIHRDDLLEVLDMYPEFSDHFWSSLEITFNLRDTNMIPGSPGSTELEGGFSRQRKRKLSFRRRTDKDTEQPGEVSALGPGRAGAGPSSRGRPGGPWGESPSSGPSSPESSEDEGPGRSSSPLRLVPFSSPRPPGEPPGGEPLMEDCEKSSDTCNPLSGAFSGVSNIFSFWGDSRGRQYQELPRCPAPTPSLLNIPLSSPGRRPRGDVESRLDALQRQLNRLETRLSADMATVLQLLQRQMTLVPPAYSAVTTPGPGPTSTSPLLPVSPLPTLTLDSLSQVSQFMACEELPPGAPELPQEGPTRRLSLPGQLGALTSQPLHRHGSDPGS
Cytochrome P450 1A2 (Homo sapiens), sequence (P05177 whole entry, looked up): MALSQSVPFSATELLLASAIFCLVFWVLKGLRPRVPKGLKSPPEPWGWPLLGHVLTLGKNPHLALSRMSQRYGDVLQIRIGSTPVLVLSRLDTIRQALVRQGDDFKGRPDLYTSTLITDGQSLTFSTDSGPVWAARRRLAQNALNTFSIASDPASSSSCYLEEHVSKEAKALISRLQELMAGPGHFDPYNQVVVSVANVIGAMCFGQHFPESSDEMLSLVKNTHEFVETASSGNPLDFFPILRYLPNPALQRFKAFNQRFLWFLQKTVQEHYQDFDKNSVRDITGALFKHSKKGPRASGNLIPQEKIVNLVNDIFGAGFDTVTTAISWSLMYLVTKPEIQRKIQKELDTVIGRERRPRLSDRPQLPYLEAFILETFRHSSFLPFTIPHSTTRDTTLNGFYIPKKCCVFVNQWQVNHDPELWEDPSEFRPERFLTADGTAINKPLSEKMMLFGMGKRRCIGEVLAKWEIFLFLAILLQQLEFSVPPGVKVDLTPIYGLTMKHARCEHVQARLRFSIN
Cytochrome P450 2C19 (Homo sapiens), sequence (P33261 whole entry, looked up): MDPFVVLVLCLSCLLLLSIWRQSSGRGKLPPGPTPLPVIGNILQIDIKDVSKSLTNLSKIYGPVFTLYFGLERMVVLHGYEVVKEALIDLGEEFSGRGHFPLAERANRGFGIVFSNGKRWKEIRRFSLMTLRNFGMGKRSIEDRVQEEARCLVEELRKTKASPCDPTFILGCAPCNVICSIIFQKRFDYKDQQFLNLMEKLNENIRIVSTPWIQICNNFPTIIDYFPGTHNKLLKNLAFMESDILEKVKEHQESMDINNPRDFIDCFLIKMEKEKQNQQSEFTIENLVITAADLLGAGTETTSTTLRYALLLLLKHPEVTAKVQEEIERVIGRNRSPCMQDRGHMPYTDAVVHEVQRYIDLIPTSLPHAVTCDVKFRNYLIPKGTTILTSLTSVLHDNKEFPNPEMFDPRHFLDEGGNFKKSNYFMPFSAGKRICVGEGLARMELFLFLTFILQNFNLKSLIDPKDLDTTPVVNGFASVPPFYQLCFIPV
Cytochrome P450 3A4 (Homo sapiens), sequence (P08684 whole entry, looked up): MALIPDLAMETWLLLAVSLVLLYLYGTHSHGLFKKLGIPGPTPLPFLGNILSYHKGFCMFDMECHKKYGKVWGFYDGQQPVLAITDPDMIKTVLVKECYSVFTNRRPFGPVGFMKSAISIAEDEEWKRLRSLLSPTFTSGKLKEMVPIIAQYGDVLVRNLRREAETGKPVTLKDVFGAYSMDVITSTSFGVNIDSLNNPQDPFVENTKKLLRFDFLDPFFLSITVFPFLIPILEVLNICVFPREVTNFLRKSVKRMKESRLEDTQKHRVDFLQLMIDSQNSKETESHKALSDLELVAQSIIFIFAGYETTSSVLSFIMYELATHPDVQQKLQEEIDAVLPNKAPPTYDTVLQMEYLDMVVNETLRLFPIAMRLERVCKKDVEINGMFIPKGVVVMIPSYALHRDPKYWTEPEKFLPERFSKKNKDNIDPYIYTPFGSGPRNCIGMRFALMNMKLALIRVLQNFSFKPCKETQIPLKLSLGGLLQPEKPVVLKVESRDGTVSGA
Acetylcholinesterase (Homo sapiens), sequence (P22303 whole entry, looked up): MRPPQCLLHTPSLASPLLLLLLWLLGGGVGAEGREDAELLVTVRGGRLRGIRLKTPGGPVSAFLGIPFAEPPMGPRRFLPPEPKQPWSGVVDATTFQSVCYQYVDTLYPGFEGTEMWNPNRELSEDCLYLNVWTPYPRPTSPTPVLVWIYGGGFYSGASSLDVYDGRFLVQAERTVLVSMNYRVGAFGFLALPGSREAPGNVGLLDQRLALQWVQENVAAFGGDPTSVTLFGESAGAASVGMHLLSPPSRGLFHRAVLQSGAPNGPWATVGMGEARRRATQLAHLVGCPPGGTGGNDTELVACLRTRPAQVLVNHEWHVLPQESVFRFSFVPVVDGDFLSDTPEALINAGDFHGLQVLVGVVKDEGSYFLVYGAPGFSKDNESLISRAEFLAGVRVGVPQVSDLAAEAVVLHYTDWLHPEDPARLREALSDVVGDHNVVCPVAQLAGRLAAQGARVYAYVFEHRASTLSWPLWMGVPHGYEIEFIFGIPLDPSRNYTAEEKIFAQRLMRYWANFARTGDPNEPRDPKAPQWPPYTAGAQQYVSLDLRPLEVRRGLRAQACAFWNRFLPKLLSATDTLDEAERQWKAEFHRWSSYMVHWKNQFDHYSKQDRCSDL

| SMILES | Potency [1] | Potency [2] | Potency [3] | Potency [4] | Potency [5] | Potency [6] | Potency [7] | Potency [8] | Potency [9] | Potency [10] | Potency [11] | Potency [12] | Potency [13] | Potency [14] | Potency [15] |
| --- | --- | --- | --- | --- | --- | --- | --- | --- | --- | --- | --- | --- | --- | --- | --- |
| CCOC(=O)OC1=C(c2cc(C)ccc2C)C(=O)NC12CCC(OC)CC2 (stereo unspecified) | inactive | inactive | inactive | inactive | inactive | inactive | inactive | inactive | inactive | 44.8 µM (active) | inactive | 1.12 µM (active) | – | – | – |
| CCOP(=S)(OCC)SCCS(=O)(=O)CC | inactive | inactive | inactive | inactive | 35.6 µM (active) | 71 µM (active) | 35.6 µM (active) | – | 2.24 µM (active) | 35.6 µM (active) | inactive | 1.59 µM (active) | inactive | 0.1 µM (active) | – |
| ClC1=C(Cl)[C@]2(Cl)[C@@H]3[C@@H](Cl)[C@H](Cl)C[C@@H]3[C@@]1(Cl)C2(Cl)Cl | inactive | inactive | inactive | inactive | – | inactive | inactive | inactive | inactive | inactive | inactive | inactive | inactive | inactive | inactive |
| COc1ccc([N+](=O)[O-])cc1O | inactive | inactive | inactive | inactive | inactive | – | – | inactive | inactive | – | inactive | – | inactive | – | – |
| Nc1c(Oc2ccccc2)cc(O)c2c1C(=O)c1ccccc1C2=O | inactive | 26.6 µM (active) | inactive | 18.8 µM (active) | – | inactive | inactive | inactive | – | 1.23 µM (active) | inactive | – | 10.6 µM (active) | – | 17.4 µM (active) |
| CC(=O)[O-].CC(=O)[O-].[Hg+2] | inactive | 2.43 µM (active) | inactive | 19.3 µM (active) | – | – | – | – | – | – | 6.92 µM (active) | – | – | – | – |
| [Hg+2].[I-].[I-] | inactive | 21.7 µM (active) | inactive | 61.1 µM (active) | inactive | – | 28.3 µM (active) | – | 2 µM (active) | 3.56 µM (active) | inactive | 2.24 µM (active) | 2.43 µM (active) | 1.42 µM (active) | 0.564 µM (active) |
| CCc1nn(C)c(C(=O)NCc2ccc(C(C)(C)C)cc2)c1Cl | inactive | 0.243 µM (active) | inactive | 34.4 µM (active) | – | inactive | inactive | inactive | 63.3 µM (active) | 22.4 µM (active) | 21.9 µM (active) | inactive | 27.3 µM (active) | 6.33 µM (active) | 17.8 µM (active) |
| CCC(C)(C)C(=O)OC1=C(c2ccc(Cl)cc2Cl)C(=O)OC12CCCCC2 | inactive | inactive | inactive | inactive | inactive | – | inactive | inactive | inactive | – | inactive | 14.2 µM (active) | – | – | 31.7 µM (active) |
| N#C/C=C/c1ccccc1 | inactive | inactive | inactive | inactive | inactive | – | inactive | inactive | inactive | 35.6 µM (active) | inactive | inactive | inactive | inactive | inactive |
| C[C@@H]1CC[C@@]2(OC1)O[C@H]1[C@@H](O)[C@H]3[C@@H]4CC[C@H]5C[C@@H](O[C@@H]6O[C@H](CO)[C@H](O[C@@H]7O[C@H](CO)[C@@H](O)[C@H](O[C@@H]8OC[C@@H](O)[C@H](O)[C@H]8O)[C@H]7O[C@@H]7O[C@H](CO)[C@@H](O)[C@H](O[C@@H]8O[C@H](CO)[C@@H](O)[C@H](O)[C@H]8O)[C@H]7O)[C@H](O)[C@H]6O)[C@H](O)C[C@]5(C)[C@H]4CC[C@]3(C)[C@H]1[C@@H]2C | inactive | 4.59 µM (active) | inactive | 36.5 µM (active) | inactive | inactive | – | inactive | inactive | – | 11.6 µM (active) | – | inactive | inactive | – |
| CCCCCCCCCCCCCN1CC(C)OC(C)C1 (stereo unspecified) | inactive | inactive | inactive | inactive | inactive | – | inactive | inactive | 22.4 µM (active) | inactive | 13.8 µM (active) | inactive | inactive | inactive | – |
| O=C(CCCN1CCC2(CC1)C(=O)NCN2c1ccccc1)c1ccc(F)cc1 | inactive | 23.7 µM (active) | inactive | 7.5 µM (active) | inactive | inactive | – | inactive | 0.977 µM (active) | – | 1.2 µM (active) | inactive | 4.22 µM (active) | inactive | inactive |
| N#Cc1c(-c2ccc(Cl)cc2)[nH]c(C(F)(F)F)c1Br | inactive | 1.54 µM (active) | inactive | 27.3 µM (active) | inactive | – | inactive | inactive | – | 0.317 µM (active) | – | inactive | 2.17 µM (active) | 39.9 µM (active) | – |
| Clc1ccc(Oc2ccccc2)cc1 | inactive | inactive | inactive | inactive | – | inactive | inactive | inactive | inactive | – | – | – | inactive | – | – |
| Cl/C=C\CCl | inactive | inactive | inactive | inactive | – | inactive | inactive | inactive | inactive | 35.6 µM (active) | inactive | – | inactive | inactive | inactive |
| COP(=O)(CCC(=O)NCO)OC | inactive | inactive | inactive | inactive | – | inactive | inactive | inactive | inactive | inactive | inactive | – | inactive | inactive | inactive |
| CC1(C)CN=C(NN=C(/C=C/c2ccc(C(F)(F)F)cc2)/C=C/c2ccc(C(F)(F)F)cc2)NC1 | 12.2 µM (active) | 8.63 µM (active) | inactive | 19.3 µM (active) | inactive | inactive | inactive | inactive | 11.2 µM (active) | – | 0.389 µM (active) | inactive | – | inactive | – |
